Experimental data from PubChem BioAssay (NCI).
Several values for one entry are separate records, joined by “and”; a condition that tells them apart may be missing. Equal values may be shown once. This is part of a sample that, as a whole, favours compounds with a hit. Of some 83,000 tested, about 20% had one in any assay.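 Step 1: grow cells in 96-well plates. Step 2: add test compound at a single concentration. Step 3: incubate 48 h. Step 4: record percent growth.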 Activity calls are given as the source filed them. How the source made its calls: active means growth percent below 10; inactive means the rest.

Columns and labels:
Assay in all cases: NCI-60 one-dose screen, 48 h (100 = growth as untreated, 0 = no growth, -100 = all killed)
Conditions in all cases: 10 µM unless noted
TK-10 renal = tested on: TK-10 renal
SK-MEL-2 melanoma = tested on: SK-MEL-2 melanoma
SN12C renal = tested on: SN12C renal
UO-31 renal = tested on: UO-31 renal
ACHN renal = tested on: ACHN renal
CAKI-1 renal = tested on: CAKI-1 renal
A498 renal = tested on: A498 renal
CCRF-CEM leukemia = tested on: CCRF-CEM leukemia
MOLT-4 leukemia = tested on: MOLT-4 leukemia
RPMI-8226 leukemia = tested on: RPMI-8226 leukemia
OVCAR-8 ovarian = tested on: OVCAR-8 ovarian
OVCAR-5 ovarian = tested on: OVCAR-5 ovarian
OVCAR-4 ovarian = tested on: OVCAR-4 ovarian
SK-OV-3 ovarian = tested on: SK-OV-3 ovarian
IGROV1 ovarian = tested on: IGROV1 ovarian
OVCAR-3 ovarian = tested on: OVCAR-3 ovarian
HS 578T breast = tested on: HS 578T breast
HL-60(TB) leukemia = tested on: HL-60(TB) leukemia
SR leukemia = tested on: SR leukemia
EKVX NSCLC = tested on: EKVX NSCLC

Structure (SMILES)	growth (TK-10 renal)	growth (SK-MEL-2 melanoma)	growth (SN12C renal)	growth (UO-31 renal)	growth (ACHN renal)	growth (CAKI-1 renal)	growth (A498 renal)	growth (CCRF-CEM leukemia)	growth (MOLT-4 leukemia)	growth (RPMI-8226 leukemia)	growth (OVCAR-8 ovarian)	growth (OVCAR-5 ovarian)	growth (OVCAR-4 ovarian)	growth (SK-OV-3 ovarian)	growth (IGROV1 ovarian)	growth (OVCAR-3 ovarian)	growth (HS 578T breast)	growth (HL-60(TB) leukemia)	growth (SR leukemia)	growth (EKVX NSCLC)
NNC(=S)N/N=C(\C(=O)Nc1cccc(O)c1)C1C(=O)NC(=S)NC1=O	132% [100 µM] (inactive) and 93% [100 µM] (inactive)	–	–	–	–	–	–	–	–	–	–	–	–	–	–	–	–	–	–	–
CCCCOC(N)=O	–	113% (inactive)	103% (inactive)	89.1% (inactive)	111% (inactive)	103% (inactive)	125% (inactive)	102% (inactive)	96.8% (inactive)	114% (inactive)	98% (inactive)	110% (inactive)	106% (inactive)	100% (inactive)	113% (inactive)	109% (inactive)	110% (inactive)	–	–	–
O=S(OO)c1cc(Cl)c(O)c(Cl)c1 (centres undefined)	100% (inactive)	110% (inactive)	–	84.2% (inactive)	100% (inactive)	91.3% (inactive)	82.5% (inactive)	91% (inactive)	103% (inactive)	99.9% (inactive)	101% (inactive)	107% (inactive)	89.9% (inactive)	103% (inactive)	104% (inactive)	114% (inactive)	104% (inactive)	103% (inactive)	95.1% (inactive)	–
CCOC(=O)C1=C(C)/C(=C\c2[nH]c(C)c(C(=O)OCC)c2C)N=C1C	–	–	–	–	–	–	–	–	–	–	–	–	–	–	–	–	–	41.6% (inactive)	–	–
Cc1ccc(NC(=O)c2cc3ccccc3cc2O)c(C)c1	–	–	–	–	–	–	–	–	–	–	–	–	–	–	–	–	–	54.3% (inactive)	–	–
CN(N)/N=N/c1nc[nH]c1[N+](=O)[O-]	79.1% [100 µM] (inactive) and 9.85% [100 µM] (active)	–	–	–	–	–	–	–	–	–	–	–	–	–	–	–	–	–	–	–
COc1cc(C=C2C(=O)NC(=O)NC2=O)ccc1O	127% (inactive)	–	96.5% (inactive)	94.4% (inactive)	101% (inactive)	–	69% (inactive)	113% (inactive)	–	–	93.7% (inactive)	92% (inactive)	101% (inactive)	107% (inactive)	105% (inactive)	110% (inactive)	–	95.6% (inactive)	–	153% (inactive)
O=C1C=CC(=O)N1CO	–	–	–	–	–	–	–	–	–	–	–	–	–	–	–	–	–	-11.7% (active)	–	–
CNC(=O)O/N=C(\SC)C(=O)N(C)C	103% (inactive)	–	104% (inactive)	93.1% (inactive)	101% (inactive)	107% (inactive)	95.8% (inactive)	92.2% (inactive)	86.5% (inactive)	86% (inactive)	97.7% (inactive)	101% (inactive)	119% (inactive)	102% (inactive)	110% (inactive)	107% (inactive)	96.4% (inactive)	88.9% (inactive)	72.2% (inactive)	–
CCOC(=O)C1C(c2ccco2)C2(C#N)C(=N)OC1(C)C2(C#N)C#N (centres undefined)	83.8% [100 µM] (inactive) and 19.2% [100 µM] (inactive)	–	–	–	–	–	–	–	–	–	–	–	–	–	–	–	–	–	–	–
C[C@@]12CCCc3coc(c31)C(=O)c1cc3c(cc12)C(=O)C1=C(NCCS1(=O)=O)C3=O	28.2% (inactive)	-41.3% (active)	–	35.7% (inactive)	30.6% (inactive)	10.5% (inactive)	35.3% (inactive)	-28.7% (active)	–	-30.4% (active)	-13.1% (active)	-28.3% (active)	-89.3% (active)	-12.6% (active)	-23.9% (active)	-47.2% (active)	-12.3% (active)	-45% (active)	-13.3% (active)	–
O=C(O)C(Br)CBr (centres undefined)	–	85.1% (inactive)	98% (inactive)	89.4% (inactive)	97.4% (inactive)	101% (inactive)	107% (inactive)	96.3% (inactive)	87.7% (inactive)	103% (inactive)	92.9% (inactive)	117% (inactive)	–	101% (inactive)	–	106% (inactive)	111% (inactive)	–	99% (inactive)	–
O=[N+]([O-])c1ccc(CI)cc1	112% (inactive)	–	–	91.9% (inactive)	65.5% (inactive)	54.5% (inactive)	95.7% (inactive)	21.5% (inactive)	14.7% (inactive)	53.2% (inactive)	84.4% (inactive)	96.8% (inactive)	102% (inactive)	116% (inactive)	115% (inactive)	–	111% (inactive)	64.4% (inactive)	34.4% (inactive)	–
O=P1(N(CCCl)CCCl)NCCCO1 (centres undefined)	–	114% (inactive)	95.4% (inactive)	90.3% (inactive)	103% (inactive)	99.8% (inactive)	115% (inactive)	95.6% (inactive)	96.8% (inactive)	103% (inactive)	102% (inactive)	108% (inactive)	111% (inactive)	111% (inactive)	114% (inactive)	121% (inactive)	115% (inactive)	–	99% (inactive)	–
O=C1CCCCC1CN1CCCCC1 (centres undefined)	90.4% (inactive)	–	99.9% (inactive)	88.7% (inactive)	102% (inactive)	102% (inactive)	96.6% (inactive)	98.7% (inactive)	116% (inactive)	108% (inactive)	110% (inactive)	97.1% (inactive)	119% (inactive)	97.9% (inactive)	93.9% (inactive)	100% (inactive)	107% (inactive)	93.4% (inactive)	123% (inactive)	104% (inactive)
C=C1C(=O)OC2/C=C(\C)CC/C=C(/C)CC(OC(=O)/C(=C/CO)CO)C12 (centres undefined)	-78.7% [100 µM] (active) and -88.5% [100 µM] (active)	–	–	–	–	–	–	–	–	–	–	–	–	–	–	–	–	–	–	–
Cc1ccc(C(=O)O[C@H](C(=O)O)[C@H](OC(=O)c2ccc(C)cc2)C(=O)O)cc1	105% (inactive)	–	102% (inactive)	–	106% (inactive)	102% (inactive)	120% (inactive)	105% (inactive)	90.9% (inactive)	106% (inactive)	98.8% (inactive)	114% (inactive)	103% (inactive)	96.9% (inactive)	103% (inactive)	111% (inactive)	128% (inactive)	95.4% (inactive)	–	–
CC(Oc1ccc(-c2ccccc2)cc1)C(=O)O (centres undefined)	–	107% (inactive)	104% (inactive)	91.8% (inactive)	104% (inactive)	99.2% (inactive)	77.7% (inactive)	98.4% (inactive)	104% (inactive)	101% (inactive)	103% (inactive)	108% (inactive)	101% (inactive)	105% (inactive)	103% (inactive)	111% (inactive)	110% (inactive)	97.3% (inactive)	106% (inactive)	–
C[C@]12CCC(=O)C[C@@H]1CC[C@@H]1[C@@H]2CC[C@]2(C)[C@@H](OC(=O)N(CCCl)N=O)CC[C@@H]12	32.9% (inactive)	17.7% (inactive)	–	25.4% (inactive)	9.18% (active)	5.32% (active)	43.5% (inactive)	14.7% (inactive)	13.3% (inactive)	17.4% (inactive)	27.8% (inactive)	42.6% (inactive)	72.6% (inactive)	16.1% (inactive)	-29.7% (active)	49.5% (inactive)	35.7% (inactive)	-10.5% (active)	–	–
Cc1cc(N(CCCl)CCCl)ccc1C=Nc1ccc(-c2csc(-c3ccccc3)n2)cc1	113% (inactive)	97.2% (inactive)	–	59.9% (inactive)	80.5% (inactive)	32.7% (inactive)	97.7% (inactive)	46.5% (inactive)	22.5% (inactive)	77.3% (inactive)	91.3% (inactive)	120% (inactive)	89.6% (inactive)	71.6% (inactive)	93.2% (inactive)	89.7% (inactive)	107% (inactive)	49.1% (inactive)	31.4% (inactive)	–
Cc1cc[n+](CCc2ccccc2)cc1	91.8% (inactive) and 106% (inactive)	–	–	57.8% (inactive) and 85.1% (inactive)	103% (inactive)	97% (inactive) and 98.7% (inactive)	83.9% (inactive) and 93.6% (inactive)	101% (inactive)	90.4% (inactive) and 101% (inactive)	115% (inactive)	95.7% (inactive) and 99.1% (inactive)	88.3% (inactive) and 116% (inactive)	–	116% (inactive) and 115% (inactive)	–	104% (inactive) and 118% (inactive)	105% (inactive)	97.8% (inactive) and 95.8% (inactive)	–	–
COc1ccc(N)cc1N	148% (inactive)	–	101% (inactive)	70.8% (inactive)	101% (inactive)	101% (inactive)	122% (inactive)	111% (inactive)	163% (inactive)	90.1% (inactive)	–	98.5% (inactive)	97.6% (inactive)	100% (inactive)	–	120% (inactive)	108% (inactive)	128% (inactive)	–	107% (inactive)
O=C(NC(Cl)=C(Cl)Cl)P(=O)(c1ccccc1)c1ccccc1	118% (inactive)	–	107% (inactive)	95.8% (inactive)	112% (inactive)	85.7% (inactive)	102% (inactive)	98.6% (inactive)	87.1% (inactive)	101% (inactive)	126% (inactive)	105% (inactive)	–	107% (inactive)	95% (inactive)	115% (inactive)	113% (inactive)	–	88.3% (inactive)	–
CC1CCNC(C)C1 (centres undefined)	–	–	–	–	–	–	–	–	–	–	–	–	–	–	–	–	–	113% (inactive)	–	–
O=c1c2ccccc2nc(-c2ccccc2Cl)n1-c1nnc(C(F)(F)F)s1	42% (inactive)	–	21.9% (inactive)	19.4% (inactive)	51.8% (inactive)	3.51% (active)	-7.82% (active)	7.41% (active)	3.92% (active)	0.839% (active)	32.7% (inactive)	78.2% (inactive)	37.5% (inactive)	25.7% (inactive)	–	18.7% (inactive)	26.7% (inactive)	–	-6.69% (active)	–
